Source: PubChem BioAssay
This is a sample that favours compounds with a hit; in the whole collection about 3.1% have one here.
MITF TRPM1 HTS – MITF TRPM1 promoter activation in melanoma cells; actives 0.75% (n = 300,000); AID 588334; activation, % at 12.5 µM; SK-MEL-5 TRPM1-promoter luciferase, 24 h; % of positive control, neutral wells = 0;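 active means mean activation of at least 80% with every replicate also reaching 80%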;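 further: 0% = neutral control wells and 100% = parthenolide positive control wells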
Statin myotox sup – protects C2C12 myotubes from simvastatin toxicity; actives 0.78% (n = 330,000); ATP luminescence, 48 h; scaled: DMSO 0, geranylgeraniol control 100; rescue of ATP level, % at 7.49 µM; AID 602340;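 active means mean ATP rescue above about 67%, or every replicate alone reaching that limit, limit read from the data, passing the limit was not always enough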;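 further: myotubes were challenged with 10 µM simvastatin during compound exposure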
esBAF inh – inhibitors of esBAF chromatin remodeling in mouse ES cells; Bmi1-luciferase knock-in reporter, 24 h; 100% = twice the neutral-well signal; AID 602393; reporter increase, % at 12.5 µM; actives 2% (n = 350,000); in the data active means activation above about 40%;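 further: 0% = median of the plate's neutral control wells and 100% = double that signal; a rise in the Bmi1 reporter signal indicates esBAF inhibition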
Wnt act – Wnt/beta-catenin pathway activation; actives 1.2% (n = 300,000); activation, % at 9.35 µM; Wnt/beta-catenin reporter cell assay, activator, plate reader; in the data active means activation above about 30%, passing the limit was not always enough;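 further: 0% = neutral control wells and 100% = positive control wells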
Rtt109 HAT inh – C. albicans Rtt109 histone acetyltransferase inhibition; inhibition, % at 34.9 µM; purified Rtt109/Vps75, ThioGlo CoA-SH fluorescence, 4 h; actives 0.16% (n = 330,000);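 active means inhibition of at least 50% in every replicate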
Target sequence (Q5AAJ8 whole entry, looked up): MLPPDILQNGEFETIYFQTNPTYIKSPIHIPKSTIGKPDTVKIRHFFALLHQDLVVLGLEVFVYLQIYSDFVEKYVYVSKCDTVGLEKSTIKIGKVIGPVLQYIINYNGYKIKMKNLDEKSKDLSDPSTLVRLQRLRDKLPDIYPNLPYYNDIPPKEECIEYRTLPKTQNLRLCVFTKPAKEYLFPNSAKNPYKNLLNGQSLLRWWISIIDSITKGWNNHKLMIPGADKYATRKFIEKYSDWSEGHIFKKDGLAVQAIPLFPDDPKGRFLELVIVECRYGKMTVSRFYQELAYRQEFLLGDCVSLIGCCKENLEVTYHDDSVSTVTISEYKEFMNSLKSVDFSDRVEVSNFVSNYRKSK
Starred values were filed as active, the others as inactive.

`CN(Cc1nc(-c2ccccc2)no1)C1CCOCC1` gave MITF TRPM1 HTS 65, Statin myotox sup 14, esBAF inh 31, Wnt act 41* and Rtt109 HAT inh 1.
For COc1cccc(Nc2nc(N)nc(-c3oc4ccccc4c3C)n2)c1 the results were MITF TRPM1 HTS 24, Statin myotox sup -76, esBAF inh 51* and Rtt109 HAT inh 6.
Screening CC(C)CN(Cc1cc2ccccc2[nH]c1=O)C(=O)c1cccnc1 returned MITF TRPM1 HTS 0, Statin myotox sup 4, esBAF inh 3 and Rtt109 HAT inh -8.
O=C(NCc1ccc(F)cc1)[C@H]1[C@H](CO)[C@H]2Cn3c(cccc3=O)[C@@H]1N2Cc1ccncc1 was read as Statin myotox sup -3 and esBAF inh 2.
For O=C(Cc1ccc(Br)cc1)N1CCc2ccccc2C1 the results were Statin myotox sup 6, esBAF inh 53*, Wnt act 5 and Rtt109 HAT inh -4.
c1ccc(-c2ccccc2-c2nc(-c3ccncc3)no2)cc1 was read as MITF TRPM1 HTS 16 and Rtt109 HAT inh 13.
`COc1ccccc1/C=C/C(=O)Nc1ccc2c(c1)CCC2` gave MITF TRPM1 HTS 114*, Wnt act 28 and Rtt109 HAT inh -2.
`C[C@H]1CN([C@@H](C)CO)C(=O)c2cc(Br)cnc2O[C@H]1CN(C)S(=O)(=O)c1ccc(F)cc1` gave Statin myotox sup 10 and esBAF inh -4.
`C[C@@H]1CN([C@H](C)CO)C(=O)c2cccc(NC(=O)Nc3ccc(F)cc3)c2O[C@@H]1CN(C)Cc1ccc(Oc2ccccc2)cc1` gave Statin myotox sup -50 and esBAF inh 12.
O=C(NCCc1cccc(Cl)c1)c1cccs1 was read as MITF TRPM1 HTS inconclusive, Statin myotox sup -13, esBAF inh 63*, Wnt act -1 and Rtt109 HAT inh 1.
For CCOC(=O)C1(Cc2ccccc2)CCCN(C2CCN(C(C)=O)CC2)C1 (configuration not stated) the results were MITF TRPM1 HTS -1, Statin myotox sup 1, esBAF inh -1, Wnt act 1 and Rtt109 HAT inh -17.
Screening O=C1/C(=C/c2ccccc2F)SC(=S)N1CC(=O)N1CCCCC1c1cccnc1 (configuration not stated) returned MITF TRPM1 HTS -12, Statin myotox sup 3, esBAF inh -2, Wnt act -1 and Rtt109 HAT inh 8.
`Cc1ccc(S(=O)(=O)Nc2ccc3c(c2)C(=O)N([C@@H](C)CO)C[C@H](C)[C@H](CN(C)C(=O)Nc2cccc4ccccc24)OCCCC[C@H](C)O3)cc1` gave esBAF inh 8.
Cc1nc(C)c(-c2ccc(SCc3ccccc3F)nn2)s1 was read as MITF TRPM1 HTS 76, Statin myotox sup 5, esBAF inh 69*, Wnt act 10 and Rtt109 HAT inh 2.
For CO[C@H]1CN(C)C(=O)c2ccc(NC(C)=O)cc2OC[C@@H](C)N(C(=O)c2ccccn2)C[C@H]1C the results were Statin myotox sup -3 and esBAF inh -3.
Screening CC(=O)Nc1cnc(-c2ccc3c(c2)OCO3)cn1 returned Statin myotox sup 9, esBAF inh 19 and Wnt act 40*.
`O=S(=O)(c1ccc(NC(=S)NCc2cccnc2)cc1)N1CCCCC1` gave Wnt act 47* and Rtt109 HAT inh 5.
Cc1ccc(C(=O)/C=C/c2ccccc2[N+](=O)[O-])cc1 was read as MITF TRPM1 HTS 44, Wnt act 50* and Rtt109 HAT inh 18.
Screening COc1cccc(NC(=O)N[C@H]2C=C[C@H](CC(=O)NCc3ccncn3)O[C@@H]2CO)c1 returned Statin myotox sup 0 and esBAF inh 0.
`COc1cc(Br)c(/C=C/c2ccc3cccc(O)c3n2)cc1OC` gave MITF TRPM1 HTS 4, Statin myotox sup 1, esBAF inh 23, Wnt act 8 and Rtt109 HAT inh -3.
For OC[C@H]1O[C@@H](c2nc3ccc(-c4nc(-c5ccc(Br)cc5)no4)cc3[nH]2)C[C@@H]1O the results were Statin myotox sup -3, esBAF inh 55* and Wnt act 22.
COc1ccc(CNc2ccc(-c3ccc(OC)cc3)nn2)cc1 was read as MITF TRPM1 HTS 44, Statin myotox sup -2, esBAF inh 45* and Rtt109 HAT inh -22.
Screening COc1cccc(/C=C/C(=O)c2c(O)cc(C)oc2=O)c1O returned MITF TRPM1 HTS -7, Statin myotox sup -1, esBAF inh 6, Wnt act 21 and Rtt109 HAT inh 8.
